Our source for the activity change, negative = inhibition values is PubChem BioAssay AID1259415 (National Center for Advancing Translational Sciences (NCATS), 2018).

Where “and” joins values, the source holds several entries; their conditions need not be identical. Equal entries are not always repeated. In all, about 410,000 compounds went through this assay and about 18,000 (4.4%) were called active. Inconclusive results (about 7%) are left out. The sample holds actives, similar compounds and a random draw of the others, so the mix is not that of the screen. Rule as the data show it: active = activity change below about -60%; inconclusive = no clear call, values can overlap the other calls; inactive = above about -39%. More than one record can exist for a structure, and the calls need not agree.
% is scaled to controls: 0 for no effect and ±100 for the full control effect.

The nature of the assay: qHTS Assay for inhibitors of the human cytomegalovirus (HCMV). Conditions: HFF cells, HCMV-luciferase reporter, 72 h; at 57.5 µM; stronger effect = lower value. Put shortly:
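Screen run at 2 compound doses on HFFs infected with reporter HCMV, MOI 1 PFU/cell. Luciferase activity from cell lysates at 72 h post infection gave inhibition relative to buffer-only and Salinomycin wells.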
Turning to `Brc1ccc2ncnc(NCc3cccnc3)c2c1`, the activity change, negative = inhibition is -65.9% (active).

On to `C=CCOc1cccc(CNCc2cccnc2)c1`, for which the activity change, negative = inhibition was 21.4% (inactive).

In the case of `Clc1ccc(Cn2ncc3c(NCc4cccnc4)ncnc32)cc1`, the activity change, negative = inhibition is -72.2% (active).

As for `C=CCNc1ncnc2ccc(Br)cc12`, the activity change, negative = inhibition was -60.6% (active).

`Clc1cccc(-n2ncc3c(NCCc4ccccc4)ncnc32)c1`: the activity change, negative = inhibition is 41.5% (inactive).

For the compound `CC(C)CNc1ncnc2c1cnn2Cc1ccc(Cl)cc1`, the activity change, negative = inhibition was -30.5% (inactive).

In the case of `c1cncc(CNC2=NCCC2)c1`, the activity change, negative = inhibition is 46.1% (inactive).

`CN(c1ccc(C(=O)N2CCc3ccccc3C2)cc1)S(C)(=O)=O`: the activity change, negative = inhibition is 5.34% (inactive).

For the compound `Cc1ccc(C)c(Cn2c(C(=O)O)c(CNCc3cccs3)c3ccccc32)c1`, the activity change, negative = inhibition is -8.87% (inactive).

For `CCOc1ccc(C(=O)c2cn(Cc3ccccc3OC)c3ccc(F)cc3c2=O)cc1`, the activity change, negative = inhibition is -39% (inactive).

As for `COc1cccc(CNC(=O)C2CCCN(c3ncnc4c3nc3n4CCCCC3)C2)c1` (centres undefined), the activity change, negative = inhibition was -15.7% (inactive).

Turning to `COc1ccc(-c2nc(Cn3c(=O)cc(C)c4c(C)nn(-c5ccccc5)c43)c(C)o2)c(OC)c1`, the activity change, negative = inhibition is -2.37% (inactive).

Consider `Cc1nc2ccccc2nc1N/N=C/c1ccc(O)cc1O`, for which the activity change, negative = inhibition is -86.2% (active).

`O=C(CC(n1cncn1)C(Cl)(Cl)Cl)c1ccc([N+](=O)[O-])cc1` (centres undefined): the activity change, negative = inhibition was -0.398% (inactive).

Regarding `O=C(NC1CCCCC1)C1CC(=O)N(CCc2ccccc2)C1` (centres undefined), the activity change, negative = inhibition was -109% (active).

For `O=C(Cn1ncn2nc(-c3cccs3)cc2c1=O)NCc1cccc(Br)c1`, the activity change, negative = inhibition is 12.3% (inactive).

With `O=c1c2ccccc2c(-c2ccccc2)nn1-c1ccccn1`, the activity change, negative = inhibition is -24.2% (inactive).

Turning to `COc1ccc(C2=NS(=O)(=O)N(C)C(C(=O)NC(C)c3ccccc3)=C2)cc1` (centres undefined), the activity change, negative = inhibition is -13.9% (inactive) and -20.9% (inactive).

On to `CC(C)(C)c1cc[n+](-c2[nH]c(=O)sc2/C=N/N=C(\[O-])c2ccccc2)cc1`, for which the activity change, negative = inhibition is -35.8% (inactive).

With `Cc1ccc(C(=O)Nc2ccc(OCc3cc(=O)n4c5c(sc4n3)CCCC5)cc2)cc1`, the activity change, negative = inhibition is 7.24% (inactive).

In the case of `CC(=O)c1cc(-c2ccccc2)[nH]c1N1CCCC1`, the activity change, negative = inhibition was 30.4% (inactive).

Turning to `Cc1cc2ccccc2n1CCNC(=O)c1ccc(F)cc1`, the activity change, negative = inhibition is 0.319% (inactive).

Take `COc1cc2nc(NCC(C)c3ccccc3)n3nc(-c4ccccc4)nc3c2cc1OC` (centres undefined): the activity change, negative = inhibition was 5.32% (inactive).

Take `CCOc1cc(-c2noc(CCCC(=O)NC3CCCCC3)n2)ccc1OC`: the activity change, negative = inhibition was -89.7% (active).

`CCOc1ccc(OCC)c(NC(=O)c2cc(C)nc3c2c(C)nn3-c2cccc(Cl)c2C)c1`: the activity change, negative = inhibition was 5.03% (inactive).

As to `CCCCN(CC)CCCNC(=O)Cn1ncc2c([nH]c3ccc(C)cc32)c1=O`, the activity change, negative = inhibition was -8.89% (inactive).

Turning to `O=C(NC1CC(=O)N(c2ccc(Cl)cc2)C1)C1CCCC1` (centres undefined), the activity change, negative = inhibition was 16.2% (inactive).

`C#Cc1cc(N2CCN(C(=O)c3ccoc3)CC2)n2nc(-c3cccc(Cl)c3)cc2n1`: the activity change, negative = inhibition is -102% (active).

On to `Cc1cc(C)nc(S/C=C/C(=O)c2ccccc2)n1`, for which the activity change, negative = inhibition is -90.7% (active).

Take `CC1=C(C(=O)OCC(C)C)C(c2ccc(OCc3ccccc3)cc2)N2C(=O)CCSC2=N1` (centres undefined): the activity change, negative = inhibition was 14.9% (inactive).

`CCOC(=O)c1c(-c2cccc(C)c2)csc1NC(=O)c1c(-c2ccccc2)noc1C`: the activity change, negative = inhibition is -94% (active).

For the compound `CN(C)c1ccc(NC(=O)CSc2nc(-c3ccco3)cc(C(F)(F)F)n2)cc1`, the activity change, negative = inhibition was 13.1% (inactive).

Take `CC(Oc1ccc(Cl)cc1)C(=O)Nc1ncccn1` (centres undefined): the activity change, negative = inhibition was -1.17% (inactive).

In the case of `COc1ccc(C(=O)C[n+]2ccc(C)cc2)cc1`, the activity change, negative = inhibition is 72% (inactive).

In the case of `COc1cccc(N(C(=O)C2COc3ccccc3O2)C(C(=O)NC2CCCCC2)c2ccc(O)cc2)c1` (centres undefined), the activity change, negative = inhibition is -15.7% (inactive).

`CC(=O)c1cccc(NC(=O)c2nc(-c3ccccc3)n(-c3cccc(C)c3)n2)c1`: the activity change, negative = inhibition is -18.5% (inactive).

For `CC(C)c1ccc(NC(=O)c2cc(S(=O)(=O)N3CCc4ccccc4C3)ccc2F)cc1`, the activity change, negative = inhibition is 3.74% (inactive).

For the compound `O=C(CC1(O)C(=O)N(CN2CCOCC2)c2ccccc21)c1ccccc1` (centres undefined), the activity change, negative = inhibition was 23.8% (inactive).

Take `Cc1ccccc1N(C(=O)CNC(=O)c1cccs1)C(C(=O)NC1CCCC1)c1ccncc1` (centres undefined): the activity change, negative = inhibition is 62.4% (inactive).

Consider `O=c1[nH]c2ccccc2n1C1CCN(C(c2ccnc3ccccc23)c2nnnn2Cc2ccccc2)CC1` (centres undefined), for which the activity change, negative = inhibition was -61.4% (active).

With `CC(C)CN1Cc2cc(N3CCCCC3)ccc2-n2nncc2C1`, the activity change, negative = inhibition is 10.2% (inactive).

With `COc1ccc(C)cc1-n1c(-c2ccc(C)cc2)cc2c1CC(C)(C)CC2=O`, the activity change, negative = inhibition was 5.24% (inactive).

`CCn1c(=O)c(=O)n(CC)c2cc(N3CCCCC3)c(NC(=O)c3cccc(F)c3)cc21`: the activity change, negative = inhibition is -12.9% (inactive).

On to `CCC(=O)N1CCc2cc(Br)cc(S(=O)(=O)CCC(=O)N3CCN(c4ccc(F)cc4)CC3)c21`, for which the activity change, negative = inhibition is 25.8% (inactive).

For the compound `COc1ccc(Cl)cc1-n1c(CCC(=O)O)ccc1-c1ccc(C)cc1`, the activity change, negative = inhibition is 10.6% (inactive).

Take `COc1ccccc1CNC(=O)CCn1c(=O)c2ccccc2n(CC(=O)Nc2cccc(Cl)c2)c1=O`: the activity change, negative = inhibition was -39.6% (inactive).

For `CCC1NC(=O)c2cccnc2-n2c1nc1ccc(C)cc1c2=O` (centres undefined), the activity change, negative = inhibition was -2.47% (inactive).

In the case of `COc1ccc(C2C(=O)N(C3CCCCCC3)CC(=O)N2CCc2ccc(Cl)cc2)cc1OC` (centres undefined), the activity change, negative = inhibition was -12.5% (inactive).

`COc1ccc(C(C)=O)cc1COc1ccc(Cl)c(C)c1`: the activity change, negative = inhibition is -1.3% (inactive).

As to `Cc1cc(NC(=O)CCC(=O)N(CC(=O)NCC2CCCO2)c2ccccc2)no1` (centres undefined), the activity change, negative = inhibition is -24.8% (inactive).

In the case of `CCNC(=O)C1CCCN(C(=O)c2ccc(OC)cc2OC)CC1` (centres undefined), the activity change, negative = inhibition is -11.4% (inactive).

For `CCn1c(CSc2nc(C)cc(C)n2)nnc1SCC(N)=O`, the activity change, negative = inhibition is -18.8% (inactive).

For the compound `O=C(Nc1ccccc1N1CCCCC1)c1ccc2nccnc2c1`, the activity change, negative = inhibition is -62.2% (active).

`COc1ccc(CNC(=O)c2ccc(NC(=O)N3CC4CCCN4c4ccccc43)cc2)cc1` (centres undefined): the activity change, negative = inhibition was -1.77% (inactive).

`Cc1cccc(-n2ncc(C(=O)N3CCN(c4ccc(Cl)cc4)CC3)c2C2CCN(C(=O)OC(C)(C)C)CC2)c1`: the activity change, negative = inhibition was 0% (inactive).

As to `COc1ccccc1CNC(=O)COC(=O)c1sc(C)nc1C`, the activity change, negative = inhibition was -2.84% (inactive).

Consider `CCOC(=O)c1[nH]cnc1C(=O)Nc1ccccc1C`, for which the activity change, negative = inhibition was -21.4% (inactive).

Consider `Cc1cn(C)c(CC(=O)NCc2ccccc2)c1C(=O)O`, for which the activity change, negative = inhibition was 16.2% (inactive).

Turning to `COc1ccc(/C=C/C(=O)Nc2c(C)nn(C)c2C)cc1COc1ccc(Br)cc1`, the activity change, negative = inhibition is -35.2% (inactive).

For `CC(C)(CNC(=O)Cc1ccc(Cl)cc1Cl)N1CCOCC1`, the activity change, negative = inhibition is -8.38% (inactive).

In the case of `COc1ccc(S(=O)(=O)N2C[C@H]3CON(C)[C@H]3C[C@H]2c2cccc(Br)c2)cc1`, the activity change, negative = inhibition was -8.56% (inactive).

With `Cc1ccc(CCN2CC(C(=O)NCCc3ccccc3)CC2=O)cc1` (centres undefined), the activity change, negative = inhibition is -5.82% (inactive).

Turning to `COc1ccc(NS(=O)(=O)c2cc(NC(=O)CC(=O)c3ccc([N+](=O)[O-])cc3)ccc2C)cc1`, the activity change, negative = inhibition was -28.9% (inactive).

For the compound `COC(=O)c1cc(NC(=O)c2nn(C)c(=O)c3ccccc23)cc(C(=O)OC)c1`, the activity change, negative = inhibition is -10.5% (inactive).

`Cc1c(Cl)cccc1NC(=O)CCS(=O)(=O)c1ccc2c(c1)oc(=O)n2C`: the activity change, negative = inhibition was -4.78% (inactive).

Regarding `Cc1ccc(C)c(NC(=O)c2ccc3nccnc3c2)c1`, the activity change, negative = inhibition is -67% (active).

As for `Cc1ccc2cccc(NC(=O)C(C)Oc3ccc(C)c(C)c3)c2n1` (centres undefined), the activity change, negative = inhibition is -3.68% (inactive).

For `CN1OC[C@@H]2CN(S(=O)(=O)c3cccc(C(F)(F)F)c3)[C@H](c3ccc(-c4cc5ccccc5o4)cc3)C[C@@H]21`, the activity change, negative = inhibition was -67.9% (active).

As for `O=C(/C=C/c1c(F)cccc1Cl)Nc1nn[nH]n1`, the activity change, negative = inhibition is -8.32% (inactive).

As to `Cc1cc(OC(C)C(=O)Nc2sc3c(c2C(N)=O)CCCC3)ccc1Cl` (centres undefined), the activity change, negative = inhibition is -5.13% (inactive).

As for `O=C(CCn1nnc2ccccc21)OCC(=O)c1ccc([N+](=O)[O-])cc1`, the activity change, negative = inhibition is 2.27% (inactive).

For the compound `Cc1ccccc1CNC(=O)CCCn1nc(C)c2sc3ccccc3c2c1=O`, the activity change, negative = inhibition was 14.7% (inactive).

For the compound `O=C(NCc1ccccc1)c1ccc2c(c1)nc1n2CCCCC1`, the activity change, negative = inhibition is 27.3% (inactive).

As to `O=C(OCCN1CCOCC1)C1(c2ccccc2)CCCC1`, the activity change, negative = inhibition is -35.5% (inactive).

Turning to `O=C(NCc1ccccc1Cl)C1CCN(c2ncnc3c2nc2n3CCCCC2)CC1`, the activity change, negative = inhibition was 0% (inactive) and -68.9% (active).

As to `Cc1oc2c(F)c(F)c(F)c(F)c2c1S(=O)(=O)Nc1cccc(C(F)(F)F)c1`, the activity change, negative = inhibition is -97.8% (active).

Take `Cc1cc(C)n(C(=O)c2ccc(C)c(S(=O)(=O)N3CCOCC3)c2)n1`: the activity change, negative = inhibition was -11.1% (inactive).

In the case of `NC(=O)C(Cc1ccccc1)NC(=O)C12CC3CC(CC(C3)C1)C2` (centres undefined), the activity change, negative = inhibition is 50.8% (inactive).

As to `COc1ccc(S(=O)(=O)N2CCOCC2)cc1NC(=O)CSc1ncnc2ccccc12`, the activity change, negative = inhibition is -109% (active).

Take `COc1cc(OC)cc(-c2nc3nc(C)c(CCC(=O)Nc4ccc(C)cc4)c(C)n3n2)c1`: the activity change, negative = inhibition was 22.9% (inactive).

With `CCCN1CCN(CCCNC(=O)Cn2nc(CC)n3c(cc4occc43)c2=O)CC1`, the activity change, negative = inhibition was 35.8% (inactive).

Turning to `Cc1ccc(S(=O)(=O)N2CCc3cc(C(=O)Nc4ccc(Cl)cc4C)ccc32)cc1`, the activity change, negative = inhibition is 0.154% (inactive).

Take `COc1ccc(NC(=O)Cn2cc(C(=O)c3ccncc3)c(=O)c3cc(C)ccc32)cc1Cl`: the activity change, negative = inhibition is -8.82% (inactive).

For `CC1CCC2(CC1)N=C(c1ccccc1)C(=O)N2CC(=O)Nc1ccc(F)c(Cl)c1` (centres undefined), the activity change, negative = inhibition is -96% (active).

As for `CC[C@@H](C)[C@@H](C(=O)N1CCN(C(=O)OC(C)(C)C)CC1)n1cc(CCC(=O)O)nn1`, the activity change, negative = inhibition is 14.7% (inactive).

For the compound `Cc1cccc(-n2ncc(Cl)c(Cl)c2=O)c1`, the activity change, negative = inhibition was -104% (active).

Consider `Cc1ccc(-c2cc(=O)c3ccc(F)cc3[nH]2)cc1`, for which the activity change, negative = inhibition was 3.06% (inactive).

On to `Cc1cc(C)c(NC(=O)CCc2c(C)nc3c(c(C)nn3C(C)(C)C)c2C)c(C)c1`, for which the activity change, negative = inhibition was 3.32% (inactive).

For the compound `O=C(NCc1ccccc1)C1=C[C@H](C2CC2)C[C@H](OCc2ccc(CO)cc2)O1`, the activity change, negative = inhibition is 7.43% (inactive).
